Assay outcomes deposited in PubChem by Broad Institute.
NOMO-1 viab = NOMO-1 AML cell viability reduction, primary screen, STK33 inhibitor project, CellTiter-Glo luminescence. NOMO-1 AML viability, 72 h. inhibition, % (concentration not given with the values). 37,000 tested, 7.5% active. AID 2330, 2010; in the data active = inhibition above about 80%; inconclusive = no clear call, values can overlap the other calls
MITF inh = inhibitors of MITF, primary screen, MITF inhibitor project, cell-based, luminescence; TRPM1 promoter luciferase, 24 h; inhibition, % (no concentration beside the values); 37,000 tested, 0.28% active; in the data active = inhibition above about 85%; inconclusive = no clear call, values can overlap the other calls; inactive = below about 68%;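 note: human melanocyte line stably carrying TRPM1 promoter luciferase reporter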
Hedgehog inh = Hedgehog pathway signaling inhibitors, primary screen, luminescence, Shh-LIGHT2 cells, Gli-luciferase | Shh-LIGHT2 Gli-luciferase reporter, 30 h | inhibition, % (no concentration beside the values) | 22,000 tested, 2.1% active;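 active = mean inhibition across valid replicates above about 65%, limit read from the data; inconclusive = mean under the limit, yet half or more replicates past it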;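 note: pathway switched on by Shh-conditioned medium diluted 1 in 25 in low serum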
Numbers without * were called inactive. A selection: hits, their analogues and other compounds. The true share with any hit is near 7.8%.

COc1cccc(CNCCc2c[nH]c3ccccc23)c1O was read as NOMO-1 viab 16 and MITF inh -6.
Screening COCc1cc(OC(=O)N(C)C)nc2c1c(C)nn2C returned NOMO-1 viab -16 and MITF inh -34.
For N#CC(O[C@@H]1O[C@H](CO[C@@H]2O[C@H](CO)[C@@H](O)[C@H](O)[C@H]2O)[C@@H](O)[C@H](O)[C@H]1O)c1ccccc1 (stereo partly specified) the results were NOMO-1 viab 35, MITF inh 3 and Hedgehog inh 33.
C[C@H]1O[C@@H](O[C@H]2C[C@@H](O)[C@]3(CO)C4C(CC[C@]3(O)C2)[C@@]2(O)CC[C@H](C3=CC(=O)OC3)[C@@]2(C)C[C@H]4O)[C@@H](O)[C@@H](O)[C@H]1O (stereo partly specified) was read as NOMO-1 viab 121*, MITF inh 31 and Hedgehog inh -22.
CCOC(=O)c1c(NC(=O)C2C(C)(C)C2(C)C)sc2c1CCC2 was read as NOMO-1 viab 15, MITF inh 10 and Hedgehog inh -3.
`CCC1C2CC[N+]3([O-])CCC4(C(=C2C(=O)OC)Nc2c(OC)cccc24)C13` (stereo unspecified) gave NOMO-1 viab 18, MITF inh 10 and Hedgehog inh 6.
O=[N+]([O-])c1ccc(O)c([N+](=O)[O-])c1 was read as NOMO-1 viab -23, MITF inh 105* and Hedgehog inh 50.
CCOP(=S)(OCC)Oc1nc(Cl)c(Cl)cc1Cl was read as NOMO-1 viab -9, MITF inh 13 and Hedgehog inh -6.
Screening CCCc1c(C)nc(SCC(=O)C(C)(C)C)nc1OC(=O)N(C)C returned NOMO-1 viab -5 and MITF inh 1.
For c1cncc(C2N=C(c3cnccn3)NN2)c1 (stereo unspecified) the results were NOMO-1 viab -4, MITF inh -44 and Hedgehog inh -53.
CC1(C)C(C(=O)Nc2ccccc2C#N)C1(C)C was read as NOMO-1 viab 18, MITF inh 6 and Hedgehog inh -37.
`CC(CCc1ccc(O)cc1)O[C@@H]1O[C@H](CO[C@H]2OC[C@](O)(CO)[C@H]2O)[C@@H](O)[C@H](O)[C@H]1O` (stereo partly specified) gave NOMO-1 viab -1, MITF inh -5 and Hedgehog inh -5.
Screening CO/C1=C/C(C)=C/[C@@H](C)[C@@H](O)[C@@H](C)C/C(C)=C/C=C\[C@H](OC)[C@@H]([C@@H](C)[C@@H](O)[C@H](C)[C@@]2(O)C[C@@H](O)[C@H](C)[C@@H](C(C)C)O2)OC1=O returned NOMO-1 viab 142*, MITF inh -61 and Hedgehog inh 97*.
For COc1ccc2c(c1OC)CN1CCc3cc4c(cc3C1C2)OCO4 (stereo unspecified) the results were NOMO-1 viab 15, MITF inh 3 and Hedgehog inh -18.
Cc1c(O)c(C(=O)O)c(O)c2c1[C@H](C)[C@@H](C)OC2=O was read as NOMO-1 viab -9, MITF inh 11 and Hedgehog inh -4.
`O=c1[nH]c2ccccc2n1C1CCN(CCCC(c2ccc(F)cc2)c2ccc(F)cc2)CC1` gave NOMO-1 viab 116*, MITF inh 56 and Hedgehog inh 73*.
For C=C1C(=O)O[C@@H]2[C@H]3C(=C)[C@@H](O)C[C@H]3C(=C)C[C@@H](O)[C@@H]12 the results were NOMO-1 viab 113*, MITF inh -3 and Hedgehog inh -10.
Screening CCCCCc1cc(OC)c(CC=C(C)C)c(O)c1C(=O)O returned Hedgehog inh -17.
For Oc1ccc2c3c1OC1[C@@H](O)CC[C@@]4(O)[C@@H](C2)N(CC2CCC2)CC[C@]314 (stereo partly specified) the results were NOMO-1 viab 3, MITF inh 0 and Hedgehog inh -1.
`COC(=O)[C@@]12C(=O)C(C)C(=O)[C@]1(C)C(C)=C[C@H]1[C@]3(C=O)CC[C@H](OC(C)=O)C(C)(C)[C@H]3CC[C@@]12C` (stereo partly specified) gave Hedgehog inh 25.
Screening C[C@]12CC[C@H]3[C@@H](CC[C@]4(O)C[C@@H](O)CC[C@]34C=O)[C@@]1(O)CC[C@@H]2C1=CC(=O)OC1 returned NOMO-1 viab 115*, MITF inh 32 and Hedgehog inh -40.
For C[C@@H](CO)NC(=O)C1C=C2c3cccc4[nH]cc(c34)C[C@H]2N(C)C1 (stereo partly specified) the results were NOMO-1 viab 10, MITF inh -21 and Hedgehog inh 22.
CO[C@H]1[C@H](O)[C@H](O[C@H]2CC[C@]3(C)C4CC[C@]5(C)[C@H](C6=CC(=O)OC6)CC[C@]5(O)C4CC[C@@H]3C2)O[C@@H](C)[C@@H]1O (stereo partly specified) was read as NOMO-1 viab 123*, MITF inh 31 and Hedgehog inh -5.
For C=C(C)[C@H]1O[C@H]2CC[C@@]3(C)[C@@](O)(CC[C@H]4[C@@H]5OC(C)(C)[C@H]6C[C@@H]7C(=C)Cc8c(Cl)cc9[nH]c(c5c9c8[C@@]76O)[C@@]43C)[C@]23O[C@@H]3[C@H]1O the results were NOMO-1 viab 116*, MITF inh 52 and Hedgehog inh -12.
For CO[C@@H]1[C@H](O)[C@@H](O[C@@H]2C[C@H]3CC[C@@H]4C(CC[C@]5(C)[C@@H](C6=CC(=O)OC6)CC[C@]45O)[C@@]3(C)[C@H](O)C2)O[C@H](C)[C@@H]1O[C@@H]1O[C@H](CO)[C@@H](O)[C@H](O)[C@H]1O (stereo partly specified) the results were NOMO-1 viab 120*, MITF inh 30 and Hedgehog inh -11.
`CO[C@H](C)C(O)(C(=O)OCC1=CCN2CC[C@H](O)[C@@H]12)C(C)C` (stereo partly specified) gave NOMO-1 viab -7, MITF inh -10 and Hedgehog inh -68.
For C[C@H](N)C(=O)N[C@@H](C)C(=O)N[C@@H](Cc1ccccc1)C(=O)CCl the results were NOMO-1 viab 114*, MITF inh -18 and Hedgehog inh 12.
For CC1=C[C@H]2[C@]3(O)[C@H](C)[C@@H](O)[C@@]4(O)[C@H]([C@@H]3C=C(CO)C[C@]2(O)C1=O)C4(C)C the results were NOMO-1 viab 1, MITF inh -5 and Hedgehog inh 13.
CO[C@H]1[C@H](O)[C@H](O[C@H]2CC[C@]3(C)C4CC[C@]5(C)[C@H](C6=CC(=O)OC6)CC[C@]5(O)C4CC[C@@H]3C2)O[C@@H](C)[C@@H]1O[C@@H]1O[C@H](CO[C@@H]2O[C@H](CO)[C@@H](O)[C@H](O)[C@H]2O)[C@@H](O)[C@H](O)[C@H]1O (stereo partly specified) was read as NOMO-1 viab 119*, MITF inh 31 and Hedgehog inh -5.
CC[C@H]1CN2CC[C@H]1C[C@H]2[C@H](O)c1ccnc2ccc(OC)cc12 was read as NOMO-1 viab 4, MITF inh 5 and Hedgehog inh 2.
`CN(C)C(=O)Oc1ccnc(SCc2c(F)cccc2Cl)n1` gave NOMO-1 viab 68, MITF inh -25 and Hedgehog inh 9.
For COc1ccc(CC2(CCc3ccncc3)C(=O)NC(=O)N(c3ccc(Cl)cc3)C2=O)cc1OC (stereo unspecified) the results were NOMO-1 viab -28 and MITF inh -6.
For COc1ccc2c(c1)/C(=C/c1cnc[nH]1)C(=O)N2 the results were NOMO-1 viab 98*, MITF inh 30 and Hedgehog inh 3.
`CC[C@]12C=CCN3CC[C@@]4(c5ccc(OC)cc5N(C)[C@H]4[C@@](O)(C(=O)OC)[C@@H]1OC(C)=O)[C@@H]32` gave NOMO-1 viab 19, MITF inh -5 and Hedgehog inh 6.
